{
  "source": "PubChem BioAssay AID1985",
  "about": "(Southern Research Specialized Biocontainment Screening …, 2009)",
  "note": "Screen size: about 2,300 compounds; about 1,000 (43%) were called active. No rule for the calls is given here. The set was probably picked from earlier hits. Some of the results follow. Potency and affinity values are given separately.",
  "data": [
    {"assay": "modified counter assay using GFP fluorescence, PhoP regulon inhibitor project, dose response (AID 1985)", "conditions": "S. Typhi, 4 h; series mostly up to 150 µM; inhibition: at the top concentration", "values": [
      {"smiles": "N#C/C(=C\\c1ccc(O)c(O)c1)C(=O)c1ccc(O)c(O)c1", "inhibition": "29% (inactive)"},
      {"smiles": "COc1ccc(CNC(=O)CCC(=O)N2C[C@H]3C[C@H](C2)c2cccc(=O)n2C3)cc1", "inhibition": "-4.17% (inactive)"},
      {"smiles": "CCOC(=O)Cc1nn(C)c(=O)c2ccccc12", "inhibition": "-23.1% (inactive)"},
      {"smiles": "O=C(/C=C/c1c(F)cccc1Cl)N1CCOCC1", "inhibition": "17.3% (inactive)"},
      {"smiles": "COc1cc(OC)nc(NC(=O)C(C)C)n1", "inhibition": "-18.1% (inactive)"},
      {"smiles": "NC(=O)c1c(NC(=O)CSc2nc(N)cc(=O)[nH]2)sc2c1CCCC2", "inhibition": "5.12% (inactive)"},
      {"smiles": "COCc1cc(=O)n2[nH]c(C)nc2n1", "inhibition": "-4.12% (inactive)"},
      {"smiles": "Nc1ccc(S(=O)(=O)Nc2ccc(Cl)nn2)cc1", "inhibition": "24.8% (inactive)"},
      {"smiles": "CC1=C(c2ccccc2)SC2=NCCN21", "inhibition": "14.3% (inactive)"},
      {"smiles": "O=C(NCc1cccnc1)c1ccc(COc2ccc(Cl)cc2)cc1", "inhibition": "-4.41% (inactive)"},
      {"smiles": "O=C(COc1ccc(Cl)cc1)N1CCCCC1", "inhibition": "-7.26% (inactive)"},
      {"smiles": "CN(C)CCNC(=O)c1ccc(COc2ccc(Cl)cc2Cl)cc1", "inhibition": "31.5% (inactive)"},
      {"smiles": "Clc1ccc(OCc2nn3c(C4CCCCC4)nnc3s2)c(Cl)c1", "inhibition": "-17.4% (inactive)"},
      {"smiles": "CC(=O)Nc1nc(C)c(-c2csc(Nc3ccc(O)cc3)n2)s1", "inhibition": "4.57% (inactive)"},
      {"smiles": "Cc1c(O)cccc1C(=O)N[C@@H](CSc1ccccc1)[C@H](O)CN1C[C@H]2CCCC[C@H]2C[C@H]1C(=O)NC(C)(C)C", "outcome": "inactive"},
      {"smiles": "CCc1nc(SCC(=O)NCCc2ccccc2)c2c(=O)n(C)c(=O)n(C)c2n1", "inhibition": "-18.8% (inactive)"},
      {"smiles": "Cc1cc(=O)oc2c(CN(C)Cc3ccccc3)c(O)ccc12", "inhibition": "-8.93% (inactive)"},
      {"smiles": "O=C(N/N=C\\c1ccc(F)cc1)c1ccc(F)cc1", "inhibition": "11.9% (inactive)"},
      {"smiles": "CC(C)CNC(CC(=O)O)c1ccccc1", "note": "(configuration not stated)", "inhibition": "-0.97% (inactive)"},
      {"smiles": "CN(CCOc1ccc(Cl)cc1)CC(O)c1ccccc1", "note": "(configuration not stated)", "inhibition": "5.59% (inactive)"},
      {"smiles": "CC(c1cccnc1)N(CCN(C)C)C(=O)Nc1ccc(Cl)c(Cl)c1", "note": "(configuration not stated)", "inhibition": "16.1% (inactive)"},
      {"smiles": "CCS(=O)(=O)N1CCC(C(=O)NCc2cc(OC)ccc2OC)CC1", "inhibition": "9.84% (inactive)"},
      {"smiles": "CNC(CC(=O)c1ccc([N+](=O)[O-])cc1)C(Cl)(Cl)Cl", "note": "(configuration not stated)", "inhibition": "38.9% (inactive)"},
      {"smiles": "O=[N+]([O-])c1ccc(CN2CCSCC2)cc1", "inhibition": "0.47% (inactive)"},
      {"smiles": "COc1ccc(Cl)cc1NC(=O)CN(C)CC(=O)Nc1ccccc1C(F)(F)F", "inhibition": "-29% (inactive)"},
      {"smiles": "Cn1nnnc1SCc1nnc(-c2ccccc2Br)o1", "inhibition": "16.3% (inactive)"},
      {"smiles": "O=C(Nc1ccc(Cl)cc1)N1CCOC12CCC1(CC2)OCCO1", "inhibition": "-9.64% (inactive)"},
      {"smiles": "Cc1cc(=O)oc2cc(OCC(=O)NC3CCCC3)ccc12", "inhibition": "-2.92% (inactive)"},
      {"smiles": "COc1ccc(Nc2c3c(nc4ccccc24)CCC3)cc1", "inhibition": "4.93% (inactive)"},
      {"smiles": "Cc1ccc(CSc2nc3c(c(=O)[nH]2)CCC3)cc1", "inhibition": "20.2% (inactive)"},
      {"smiles": "Cc1cccc(Nc2c3c(nc4ccccc24)CCC3)c1", "inhibition": "31.8% (inactive)"},
      {"smiles": "FC(F)(F)c1ccccc1NC1=NCCC1", "inhibition": "-30.2% (inactive)"},
      {"smiles": "CCCCNCCCOc1cccc(Cl)c1Cl", "inhibition": "-22.7% (inactive)"},
      {"smiles": "COc1ccccc1/C=N/N1C(=O)c2cccc3cccc(c23)C1=O", "inhibition": "29.8% (inactive)"},
      {"smiles": "O=C(NC(=S)Nc1ccc(S(=O)(=O)Nc2nccs2)cc1)c1cccnc1", "inhibition": "8.15% (inactive)"},
      {"smiles": "C=CCSc1nnc(NC(=O)CSc2nc3ccccc3o2)s1", "inhibition": "22% (inactive)"},
      {"smiles": "CCOC(=O)c1nc2cc3n(c(CC(C)C)c-2c1C)CC(C)=C3C", "inhibition": "11% (inactive)"},
      {"smiles": "NS(=O)(=O)c1ccc(CCNC(=O)C(=O)C2C(=O)Nc3ccccc32)cc1", "note": "(configuration not stated)", "inhibition": "8.28% (inactive)"},
      {"smiles": "COc1ccccc1-c1cc2nc(C)c(CCC(=O)NC(C)CCc3ccco3)c(C)n2n1", "note": "(configuration not stated)", "inhibition": "2.19% (inactive)"},
      {"smiles": "CC(C)C(=O)Nc1ccccc1-c1nc2ccccc2[nH]c1=O", "inhibition": "-4.32% (inactive)"},
      {"smiles": "COc1cccc(NC(=O)CN(C)C(C)C(=O)Nc2ccc(S(=O)(=O)N3CCOCC3)cc2)c1", "note": "(configuration not stated)", "inhibition": "-38.9% (inactive)"},
      {"smiles": "COc1ccc(N(C(=O)c2cccnc2)S(=O)(=O)c2ccc(F)cc2)cc1", "inhibition": "2.07% (inactive)"},
      {"smiles": "O=C(Nc1ccc(S(=O)(=O)N2CCCC2)cc1)c1cccnc1", "inhibition": "-25.5% (inactive)"},
      {"smiles": "N/C(=N\\OC(=O)C(c1ccccc1)c1ccccc1)c1ccncc1", "inhibition": "-18.8% (inactive)"},
      {"smiles": "N/C(=N\\OC(=O)COc1ccc2ccccc2c1)c1ccccn1", "inhibition": "11.2% (inactive)"},
      {"smiles": "CCOC(=O)C(O)(NC(=O)c1cccnc1)C(F)(F)F", "note": "(configuration not stated)", "inhibition": "-10.6% (inactive)"},
      {"smiles": "O=C1CCCC2=C1C(c1ccncc1)Nc1ccccc1N2", "note": "(configuration not stated)", "inhibition": "16.9% (inactive)"},
      {"smiles": "COCCNC(=O)Cn1cnc2c1c(=O)n(C)c(=O)n2C", "inhibition": "-1.4% (inactive)"},
      {"smiles": "c1ccc2sc(N3CN(CCN4CCOCC4)CN(c4nc5ccccc5s4)C3)nc2c1", "inhibition": "-24.9% (inactive)"},
      {"smiles": "COc1ccc2sc(N(CCCN(C)C)C(=O)c3ccc(S(=O)(=O)N4CCc5ccccc5C4)cc3)nc2c1", "inhibition": "24.1% (inactive)"},
      {"smiles": "CN1CCN(c2ccccc2NC(=O)c2sc3ccccc3c2Cl)CC1", "inhibition": "-3.31% (inactive)"},
      {"smiles": "CC1CCN(c2nc3ccc(C(=O)NCCCN4CCCCC4)cc3s2)CC1", "inhibition": "-2.78% (inactive)"},
      {"smiles": "CN(C)CCOC(=O)c1sc2ccccc2c1Cl", "inhibition": "38.7% (inactive)"},
      {"smiles": "COc1cc(CNCCCN2CCOCC2)c(Br)cc1OCC(=O)Nc1ccccc1C", "inhibition": "-12% (inactive)"},
      {"smiles": "CCc1c(C)nc2cc(-c3cc(OC)cc(OC)c3)nn2c1N1CCCC1", "inhibition": "-7.01% (inactive)"},
      {"smiles": "Cc1ccc(C2CC(=O)NC(SCCC(C)C)=C2C#N)cc1", "note": "(configuration not stated)", "inhibition": "2.37% (inactive)"},
      {"smiles": "COc1ccc2c(c1)c1nc(SCC(C)C)n(CCO)c(=O)c1n2C", "inhibition": "-6.9% (inactive)"},
      {"smiles": "O=C(NCC1CCCO1)c1cc2ccccc2oc1=O", "note": "(configuration not stated)", "inhibition": "-15.1% (inactive)"},
      {"smiles": "O=S(=O)(c1ccccc1)c1nc(-c2cccs2)oc1NCC1CCCO1", "note": "(configuration not stated)", "inhibition": "-1.6% (inactive)"},
      {"smiles": "O=C(O)c1ccc(CSc2nnnn2C2CCCCC2)cc1", "inhibition": "-14.6% (inactive)"},
      {"smiles": "Cc1cc(NC(=O)COC(=O)c2cccc(S(=O)(=O)N(C)C3CCCCC3)c2)no1", "inhibition": "-24.1% (inactive)"},
      {"smiles": "O=C(O)Cn1c(=O)c2c3c(sc2n(Cc2ccccc2F)c1=O)CCCC3", "inhibition": "35.5% (inactive)"},
      {"smiles": "CC1(C)Oc2ccc3ccc(=O)oc3c2/C(=C/NCCN/C=C2\\C(=O)C(C)(C)Oc3ccc4ccc(=O)oc4c32)C1=O", "inhibition": "7.3% (inactive)"},
      {"smiles": "Cc1cccc(N(C(=O)CCC(=O)Nc2ccccn2)C(C(=O)NC(C)C)c2ccc(O)cc2)c1", "note": "(configuration not stated)", "inhibition": "4.7% (inactive)"},
      {"smiles": "O=C(O)c1cc2cc(F)ccc2[nH]1", "inhibition": "15.1% (inactive)"},
      {"smiles": "CCN1CCN(C(=O)Cc2coc3cc(C)cc(C)c23)CC1", "inhibition": "-20.3% (inactive)"},
      {"smiles": "CN1CCN(C(=O)CSc2ccc(Cl)cc2)CC1", "inhibition": "31.1% (inactive)"},
      {"smiles": "CCN1CCN(C(=O)c2cc3ccc(OC)cc3[nH]2)CC1", "inhibition": "-18.3% (inactive)"},
      {"smiles": "CCN1CCN(C(=O)/C=C/c2cccc(Cl)c2)CC1", "inhibition": "-10.1% (inactive)"},
      {"smiles": "COc1cccc(C(c2c(C)[nH]n(-c3ccccc3)c2=O)c2c(C)[nH]n(-c3ccccc3)c2=O)c1O", "inhibition": "35.1% (inactive)"},
      {"smiles": "COC(=O)C(O)(c1c(C)[nH]n(-c2ccccc2)c1=O)C(F)(F)F", "note": "(configuration not stated)", "inhibition": "33.2% (inactive)"},
      {"smiles": "Cc1c(-n2c(SCC(=O)C(C)(C)C)nc3ccccc3c2=O)c(=O)n(-c2ccccc2)n1C", "inhibition": "-0.29% (inactive)"}
    ]}
  ]
}
